Experimental data as given in PubChem BioAssay (NCI).
Several values for one entry are separate records, joined by “and”; a condition that tells them apart may be missing. Equal entries are not always repeated. This is part of a sample that, as a whole, favours compounds with a hit. Of some 79,000 tested, about 15% had one in any assay. Cut-off read from the data, not from the text of the source: active = growth inhibition above about 70%; inactive = the rest. Where a SMILES comes first, the peptide text is derived from it. [ ]: non-standard residue; d: D form. ξ: configuration not given here. ξF = NC(Cc1ccccc1)C(=O)O

Key:
[1] = NCI Yeast Anticancer Drug Screen. Data for the rad50 strain (AID 155);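 note: 0% = growth of vehicle-only cultures of the same strain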; settings: S. cerevisiae rad50 strain growth inhibition; at 50.0 µM; active compounds read high
How it was run: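 A DNA repair-deficient yeast mutant serves as the test organism; compound-induced growth inhibition is calculated against vehicle-treated cells.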

[2] = NCI Yeast Anticancer Drug Screen. Data for the mec2-1 strain (AID 157); settings: S. cerevisiae mec2-1 strain, at 50.0 µM, active compounds read high
How it was run: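 Each compound was tested on mec2-1 yeast, a strain altered in DNA damage repair or cell cycle control. Growth inhibition is reported relative to vehicle.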

[3] = NCI Yeast Anticancer Drug Screen. Data for the sgs1 mgt1 strain (AID 161);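 note: 0% = growth of cultures given vehicle only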; settings: S. cerevisiae sgs1 mgt1 strain, at 50.0 µM, active compounds read high
How it was run: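 Read-out: growth inhibition vs vehicle controls. Cells: mutant yeast strain deficient in DNA damage repair.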

[4] = NCI Yeast Anticancer Drug Screen. Data for the cln2 rad14 strain (AID 165);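 note: 0% = growth equal to vehicle treated cultures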; settings: S. cerevisiae cln2 rad14 strain, at 50.0 µM, active compounds read high
How it was run: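 Test compounds were added to cln2 rad14 yeast cultures; inhibition of growth was then determined by comparison with vehicle treatment.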

[5] = NCI Yeast Anticancer Drug Screen. Data for the bub3 strain (AID 167); settings: S. cerevisiae bub3 mutant strain, at 50.0 µM, active compounds read high
How it was run: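 Inhibition values come from growth of compound-treated mutant yeast normalised to vehicle-treated controls.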

[6] = NCI Yeast Anticancer Drug Screen. Data for the mlh1 rad18 strain (AID 175); settings: S. cerevisiae mlh1 rad18 strain growth inhibition; at 50.0 µM; active compounds read high
How it was run: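 Inhibition values reflect reduced growth of mutant yeast versus vehicle-treated controls following compound exposure; the mutations affect DNA damage repair.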

Measured: growth inhibition

CC(COC(=O)c1ccccc1)NC1CCCCC1 (stereo unspecified)
inactive: [1] 12.3% and 21.9% | [2] 1.05% and -0.85% | [3] 13.7% and 10.7% | [4] -27.6% and -0.55% | [5] -10.3% and 0.7% | [6] 10.4% and -0.2%

COc1cc(C2c3cc4c(cc3C(OC(=O)c3ccc[n+](C)c3)C3COC(=O)C23)OCO4)cc(OC)c1OC (stereo unspecified)
inactive: [1] -16.2% and -3.1% | [2] -11.3% and 8.1% | [3] -11.3% and 2.3% | [4] -17.5% and -1.65% | [5] 13.1% and 41.8% | [6] 5.45% and 9.45%

CCOC(=O)c1ccc(O)c(O)c1
inactive: [1] -23.9% and 15.5% | [2] -28.1% and 6.75% | [3] -6.65% and 4.05% | [4] -12.2% and 8.9% | [5] -11.8% and 0.7% | [6] -8.8% and -5.75%

Cc1c(C)[n+](=O)c2ccccc2n1[O-]
inactive: [1] 15.9% and 7.2% | [2] -19.1% and -4% | [3] -7.6% and 3.5% | [4] -20.6% and -2.05% | [5] -18.1% and -3.6% | [6] 5.4% and 5.85%

CCN(CC)CCCNC
inactive: [1] 6.2% and 26.6% | [2] -4.75% and 7.75% | [3] 3.2% and 3.7% | [4] 2.25% and -25.1% | [5] -9.6% and -4.5% | [6] 7.3% and 25.2%

Cc1ccc2ccccc2[n+]1C
inactive: [1] 31.9% and -24.6% | [2] -7.45% and -34.3% | [3] -1.25% and -16.4% | [4] -36.9% and 1.2% | [5] -1.5% and -26.8% | [6] -5.4% and -20.4%

C=CCC1=C(C)C(OC(=O)C=C(C)C)CC1=O (stereo unspecified)
inactive: [1] 19.8% and -4.3% | [2] -4% and -13.8% | [3] -6.15% and -6% | [4] 0.25% and -26.2% | [5] 3.6% and -13.3% | [6] -22% and -37%

O=[N+]([O-])c1ccc2[nH]c(=S)[nH]c(=S)c2c1
inactive: [1] -27.1% and 17.1% | [2] -49.4% and 35.7% | [3] 5.25% and 51% | [4] 7.7% and 36.5% | [5] -5.7% and -1.3% | [6] 12.2% and 16.4%

CCc1cc(-c2ccc(OC)cc2)c(C#N)c(=S)n1C1OC(COC(C)=O)C(OC(C)=O)C(OC(C)=O)C1OC(C)=O (stereo unspecified)
inactive: [1] 40% and 5.75% | [2] 1.35% and -4.9% | [3] -10.4% and -18.7% | [4] -20.9% and -29.4% | [5] -0.9% and 1.85% | [6] 11.2% and 7.05%

N#CC(C#N)=CN1CCOCC1
inactive: [1] -0.6% and 8.35% | [2] -24.1% and 8.95% | [3] 1.75% and -7.75% | [4] -22.5% and 10.4% | [5] -0.6% and -0.55% | [6] 4.1% and -12.9%

CCCCCC(O)C1C(=O)OC(C)C(O)/C=C/C=C/C=C/C=C\C=C(\C)C(O)CC(O)CC(O)CC(O)CC(O)CC(O)CC1O (stereo unspecified)
inactive: [1] 2.6% and 13.8% | [2] 16.9% and -17.5% | [3] -18.1% and -4.65% | [4] 68.2% and 1.3% | [5] 5.85% and 12.3% | [6] 62.3% and 6.3%

O=C(Nc1nn[nH]n1)c1nc(-c2ccccc2)cc(=O)[nH]1
inactive: [1] -15.6% and -10.2% | [2] -3.75% and 9.5% | [3] 7.35% and 5.4% | [4] -49.8% and 1.15% | [5] 5.7% and -5.95% | [6] 1.95% and -2.25%

O=C1C2C3C=CC(C3)C2C(=O)N1O (stereo unspecified)
inactive: [1] 18.1% and 24.3% | [2] -7.6% and -8.3% | [3] 7.1% and 11.2% | [4] 10% and 10.6% | [5] 25.1% and 3.05% | [6] 11.4% and 18.5%

NC(N)=S
inactive: [1] -10.2% and 7% | [2] -2.4% and -11.8% | [3] -6.1% and 9% | [4] 32.8% and 1.9% | [5] 3.75% and 3.8% | [6] 0.35% and -9.45%

O=c1nc(-c2ccccc2)cc(CC(O)(c2ccc(C(F)(F)F)cc2)c2ccc(Cl)c(Cl)c2)[nH]1 (stereo unspecified)
inactive: [1] 1.8% and 28.8% | [2] 15% and 15.4% | [3] 5.55% and 25.8% | [4] -17.8% and -26.6% | [5] 25.7% and 54.4% | [6] 8.35% and 11.3%

CC(C)(C)OC(=O)C1CCON1C1OC(C(O)CO)C2OC(C)(C)OC21 (stereo unspecified)
inactive: [1] -3.45% and 48.1% | [2] 7.85% and 43% | [3] 2.4% and 57.9% | [4] -8.25% and 19% | [5] 13.2% and 38.5% | [6] 10.8% and 59.4%

CCOC(=O)C(N)CS (stereo unspecified)
inactive: [1] -1.35% and -31.1% | [2] -22.8% and -66.1% | [3] -2.5% and -6.05% | [4] -26.9% and 7.05% | [5] -28.3% and -30.7% | [6] 4.95% and -27.9%

OC/C=C/c1ccccc1
inactive: [1] 5.7% and 14.7% | [2] 6.7% and -3.15% | [3] 12.1% and -16.6% | [4] 10.1% and -2.55% | [5] 2.65% and 12.1% | [6] 14.7% and -8.85%

NCC(=O)NC(Cc1ccccc1)C(=O)O (stereo unspecified) (H-Gly-[ξF]-OH)
inactive: [1] -28.9% and -14.6% | [2] -14.6% and -12.2% | [3] -1% and -20.6% | [4] -3.9% and -2.65% | [5] -8.25% and -10% | [6] -3.75% and -13.3%

COc1cc2c(cc1OC)C1Cc3cc(OC)c(OC)cc3C(C2)N1C
inactive: [1] 23.4% and -37.9% | [2] 4.4% and -16.9% | [3] -6.2% and -5% | [4] 6.8% and 2.6% | [5] -5.25% and -3.2% | [6] -45% and -24.2%

COc1ccc2c(=O)c(C)c(-c3ccccc3)oc2c1CN(C)C
inactive: [1] 5.85% and -33.4% | [2] -40.1% and -38.5% | [3] 10.3% and -26.6% | [4] 9.8% and -0.05% | [5] -22.6% and -24.3% | [6] 2% and -28.3%
